The results in this text go back to PubChem BioAssay (NCATS).

For assay [1], the target named is Rap guanine nucleotide exchange factor 4 (Homo sapiens) (UniProt Q8WZA2). The experiment in a line: Confirmatory qHTS for antagonist of cAMP-regulated guanine nucleotide exchange factor 4 (EPAC2) (AID 1645885; note: nearly all actives have a fitted effect of over 25% in size; note: potency is the fitted concentration of half-maximal effect). (In qHTS, concentration-response curves come from the screen itself.)
Sequence of Rap guanine nucleotide exchange factor 4 (Homo sapiens) (Q8WZA2 whole entry, looked up): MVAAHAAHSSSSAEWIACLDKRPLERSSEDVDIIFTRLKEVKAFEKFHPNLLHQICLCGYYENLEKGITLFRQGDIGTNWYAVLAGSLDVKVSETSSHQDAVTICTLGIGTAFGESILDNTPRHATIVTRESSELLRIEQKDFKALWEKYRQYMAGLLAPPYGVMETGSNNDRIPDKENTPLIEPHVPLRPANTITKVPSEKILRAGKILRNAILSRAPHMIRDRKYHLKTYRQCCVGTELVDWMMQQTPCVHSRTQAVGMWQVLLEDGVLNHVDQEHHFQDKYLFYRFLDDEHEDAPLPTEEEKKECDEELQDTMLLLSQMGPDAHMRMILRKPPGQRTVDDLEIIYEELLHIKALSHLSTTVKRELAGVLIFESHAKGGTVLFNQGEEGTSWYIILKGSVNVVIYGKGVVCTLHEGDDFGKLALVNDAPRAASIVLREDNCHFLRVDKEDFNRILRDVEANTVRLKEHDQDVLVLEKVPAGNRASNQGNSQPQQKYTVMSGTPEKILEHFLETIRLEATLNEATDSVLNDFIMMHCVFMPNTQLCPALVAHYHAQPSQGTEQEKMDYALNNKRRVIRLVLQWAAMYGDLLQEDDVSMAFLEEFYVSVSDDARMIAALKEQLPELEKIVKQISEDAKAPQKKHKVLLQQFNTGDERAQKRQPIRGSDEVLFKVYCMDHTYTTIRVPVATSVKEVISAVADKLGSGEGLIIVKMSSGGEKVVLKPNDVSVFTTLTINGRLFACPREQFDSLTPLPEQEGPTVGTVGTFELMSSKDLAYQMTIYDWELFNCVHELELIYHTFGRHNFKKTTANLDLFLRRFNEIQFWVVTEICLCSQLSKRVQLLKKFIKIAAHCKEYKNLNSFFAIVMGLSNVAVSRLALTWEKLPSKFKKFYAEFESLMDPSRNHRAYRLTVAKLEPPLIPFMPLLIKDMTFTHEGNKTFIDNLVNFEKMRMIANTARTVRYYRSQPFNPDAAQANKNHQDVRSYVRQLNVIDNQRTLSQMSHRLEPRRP
In assay [2] the target is Catechol O-methyltransferase (Homo sapiens) (UniProt P21964). The experiment in a line: Confirmatory Screen for Target Class Profiling of Small Molecule Inhibitors of Methyltransferases (AID 1745852). For activity change, negative = inhibition: % is set by controls: 0 for no effect and ±100 for the full control effect. Conditions: MTase-Glo luminescence, SAH detection, recombinant enzyme; measured here: COMT max response; stronger effect = lower value.
Sequence of Catechol O-methyltransferase (Homo sapiens) (P21964 whole entry, looked up): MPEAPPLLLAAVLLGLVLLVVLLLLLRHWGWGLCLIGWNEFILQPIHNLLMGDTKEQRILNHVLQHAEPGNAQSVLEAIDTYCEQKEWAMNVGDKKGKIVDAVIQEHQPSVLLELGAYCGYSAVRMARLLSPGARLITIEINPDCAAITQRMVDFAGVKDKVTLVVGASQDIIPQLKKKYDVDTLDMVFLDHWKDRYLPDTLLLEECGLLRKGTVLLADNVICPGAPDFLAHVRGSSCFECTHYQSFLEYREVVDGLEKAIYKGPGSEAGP
Assay [3] deals with Guanidinoacetate N-methyltransferase (Homo sapiens) (UniProt Q14353). Described as above. The note with it: MTase-Glo luminescence, SAH detection, recombinant enzyme.
For assay [4], the target named is Nicotinamide N-methyltransferase (Homo sapiens) (UniProt P40261). The description is as above. Conditions: MTase-Glo luminescence, SAH detection, recombinant enzyme; measured here: NNMT max response; stronger effect = lower value.
Sequence of Nicotinamide N-methyltransferase (Homo sapiens) (P40261 whole entry, looked up): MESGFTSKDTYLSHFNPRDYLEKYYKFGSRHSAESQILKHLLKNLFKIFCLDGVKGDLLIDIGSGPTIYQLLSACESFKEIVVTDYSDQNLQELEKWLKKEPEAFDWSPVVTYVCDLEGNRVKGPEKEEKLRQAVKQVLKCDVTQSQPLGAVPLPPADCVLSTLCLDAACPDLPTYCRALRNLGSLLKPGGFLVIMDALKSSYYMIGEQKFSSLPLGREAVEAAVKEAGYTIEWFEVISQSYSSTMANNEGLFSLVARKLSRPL
Assay [5] addresses Phenylethanolamine N-methyltransferase (Homo sapiens) (UniProt P11086). Described as above. The note with it: MTase-Glo luminescence, SAH detection, recombinant enzyme; measured here: PNMT max response; stronger effect = lower value.
Assay [6] deals with Glutathione peroxidase 1 (Homo sapiens) (UniProt P07203). Briefly: Primary qHTS Assay for Inhibitors of Recombinant Selenoprotein Glutathione Peroxidase 1 (GPX1) (AID 1845191). Note: nearly all actives have a fitted effect of over 65% in size. Summed up:
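NADPH consumption tracked by fluorescence at 340/450 nm between t=0 and t=15 min, room temperature. Final mix: 10 nM GPX1, 100 nM glutathione reductase, 1 mM GSH, 0.5 mM NADPH, 0.5 mM cumene hydroperoxide, 0.01% BSA; 30 min compound–enzyme preincubation.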

Assay [7] addresses Phospholipid hydroperoxide glutathione peroxidase GPX4 (Homo sapiens) (UniProt P36969). Briefly: Primary qHTS Assay for Inhibitors of Recombinant Selenoprotein Glutathione Peroxidase 4 (GPX4) (AID 1845192). For activity change, negative = inhibition: % is set by controls: 0 for no effect and ±100 for the full control effect. Note: nearly all actives have a fitted effect of over 65% in size. Summed up:
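NADPH consumption followed by fluorescence at 340/450 nm, t=0 and after 15 min at room temperature. Reaction started with cumene hydroperoxide (0.5 mM final) after 30 min compound–GPX4 preincubation; final 200 nM GPX4, 100 nM GR, 1 mM GSH, 0.5 mM NADPH.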

Assay [8] deals with Luciferin 4-monooxygenase (Photinus pyralis) (UniProt P08659). Briefly: Primary firefly luciferase (FLuc) qHTS assay for identification of artifact compounds. (AID 1845220).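 For activity change, negative = inhibition: plate controls were DMSO vehicle for no effect and no enzyme for full effect.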 Note: nearly all actives have a fitted effect of over 60% in size. The note with it: outcome: dose series up to 54.1 µM unless noted. Summed up: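 FLuc 10 nM; luciferin 10 uM; ATP 10 uM; Tris-acetate pH 7.6, Mg-acetate 10 mM; 15 min RT preincubation; 5 min reaction; luminescence.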

Assay [9] can be described thus: Primary fluorescence-based thiol-reactive (MSTI) qHTS assay for identification of artifact compounds. (AID 1845221).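 Note: thiol-reactive compounds lower the probe fluorescence signal; nearly all actives have a fitted effect of over 65% in size.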 Summed up:
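Probe: MSTI 4 uM, PBS pH 7.4, 2% DMSO. Incubation 1 h, RT, light-protected. Readout fluorescence 525/598 nm.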

In assay [10] the test system is Nanoluciferase (engineered Oplophorus gracilirostris luciferase). The experiment in a line: Primary Nanoluciferase (NLuc) qHTS assay for identification of artifact compounds. (AID 1845222).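 Note: NLuc secreted into diluted conditioned medium of S16 cells; 0% = DMSO and -100% = no enzyme.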 Summed up:
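NLuc from S16 cell medium (1:55) plus test compounds, 15 min, room temperature. Luminescence after Nano-Glo (1:100) addition, 5 min.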

The target in assay [11] is Rap guanine nucleotide exchange factor 4 (Homo sapiens) (UniProt Q8WZA2). Briefly: Confirmatory qHTS for agonist of cAMP-regulated guanine nucleotide exchange factor 4 (EPAC2) (AID 1645884).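 Note: nucleotide exchange releases bodipy-GDP from Rap1 and this lowers its fluorescence; % is set by controls: 0 for no effect and ±100 for the full control effect; nearly all actives have a fitted effect of over 65% in size.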
Assay [12] has as its target Rap guanine nucleotide exchange factor 3 (Homo sapiens) (UniProt O95398). The experiment in a line: Counterscreen qHTS for antagonist of cAMP-regulated guanine nucleotide exchange factor 3 (EPAC1) (AID 1645888).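 Note: fluorescence loss as bound BODIPY-GDP is released from Rap1B; % of control where 0% means no effect.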 The gist of the method:
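Rap1B-BODIPY-GDP 250 nM + GDP 50 uM; cpds 7-pt, final 9.74 nM–152 uM (activator mode) or from 7.32 nM upwards (inhibitor mode); RT; FI 480/540 nm at 5 and 30 min, then ± cAMP, reread.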
A general note: The purpose of a counterscreen is to sort out artefacts and off-target activity.

The nature of assay [13]: NCATS anti-infectives library activity on HEK293 viability as a counter-qHTS vs the C. elegans viability qHTS (AID 1745854).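 Note: HEK293 cells exposed to compounds for 24 hr before the viability read; % is set by controls: 0 for no effect and ±100 for the full control effect.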 The gist of the method: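 Compound titrations (final up to 41.7 uM) were incubated with HEK293 cells for 24 hr at 37C under 5% CO2. Viable cells were quantified with CellTiter-Glo after 10 min at ambient temperature.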
Assay [14] deals with Metallo-beta-lactamase type 2 (Klebsiella pneumoniae) (UniProt C7C422). Briefly: qHTS to identify inhibitors of the New Delhi Metallo-beta-lactamase (NDM): assay validation screen against the NCATS LOPAC Collection (AID 1794843).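 Note: nitrocefin turnover by NDM-1 measured as 485 nm absorbance at plateau; % is set by controls: 0 for no effect and ±100 for the full control effect.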 The gist of the method:
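Enzyme 2 nM final, 50 mM HEPES pH 7.0, 1 uM ZnSO4, 0.01% Tween20; cpds in DMSO, preincub w/ enzyme; + nitrocefin (50 uM stock); A485 at plateau; no-enzyme column as blank.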

Assay [15] can be described thus: NCATS anti-infectives library activity on the primary C. elegans qHTS viability assay (AID 1745855; calls by dose curve). Conditions: C. elegans worm area imaging, day 7; at 41.8 µM (top of the series). The gist of the method: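 Titration-based screen in worms: eggs hatched overnight in M9, L1 larvae fed TOP10 capsules in S medium with compound, incubated 21 °C for 7 days; fluorescent objects gated by size and intensity at days 0, 3 and 7.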

Where “and” joins values, the source holds several entries; their conditions need not be identical. Equal values may be shown once. Inconclusive results are not listed. Where a structure was tested more than once in an assay, its records may differ in their call. Calls of active or inactive are those of the source. Unless noted, calls come from the whole dose curve; as a rule, active = well fitted curve in the direction sought with a large enough effect; inconclusive = small, poorly fitted or top-dose-only effect, or another doubt; inactive = no such curve, though single readings can be large; an effect the other way counts as inactive or inconclusive.

Sequence of Phenylethanolamine N-methyltransferase (Homo sapiens) (P11086 whole entry, looked up): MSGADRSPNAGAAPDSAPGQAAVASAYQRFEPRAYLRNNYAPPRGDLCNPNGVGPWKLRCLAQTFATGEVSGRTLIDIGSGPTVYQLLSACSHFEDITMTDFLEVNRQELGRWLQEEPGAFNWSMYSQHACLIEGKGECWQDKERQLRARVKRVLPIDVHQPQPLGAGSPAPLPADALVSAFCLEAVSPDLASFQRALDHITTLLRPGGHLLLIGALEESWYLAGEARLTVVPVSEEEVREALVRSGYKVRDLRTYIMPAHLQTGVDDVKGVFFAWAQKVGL
Sequence of Metallo-beta-lactamase type 2 (Klebsiella pneumoniae) (C7C422 whole entry, looked up): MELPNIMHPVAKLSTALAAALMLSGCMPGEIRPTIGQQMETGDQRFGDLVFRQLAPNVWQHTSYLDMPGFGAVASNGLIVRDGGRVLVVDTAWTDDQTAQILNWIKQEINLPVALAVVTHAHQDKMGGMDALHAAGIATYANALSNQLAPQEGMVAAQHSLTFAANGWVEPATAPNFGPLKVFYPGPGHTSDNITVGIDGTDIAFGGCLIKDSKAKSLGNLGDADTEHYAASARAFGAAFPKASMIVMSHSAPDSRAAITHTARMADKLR
Sequence of Glutathione peroxidase 1 (Homo sapiens) (P07203 whole entry, looked up): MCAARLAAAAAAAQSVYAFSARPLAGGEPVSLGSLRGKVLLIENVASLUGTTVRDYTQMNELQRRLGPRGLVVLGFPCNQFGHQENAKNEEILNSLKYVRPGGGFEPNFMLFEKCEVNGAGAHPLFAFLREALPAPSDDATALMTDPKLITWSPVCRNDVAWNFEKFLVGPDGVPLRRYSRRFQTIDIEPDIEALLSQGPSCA
Sequence of Phospholipid hydroperoxide glutathione peroxidase GPX4 (Homo sapiens) (P36969 whole entry, looked up): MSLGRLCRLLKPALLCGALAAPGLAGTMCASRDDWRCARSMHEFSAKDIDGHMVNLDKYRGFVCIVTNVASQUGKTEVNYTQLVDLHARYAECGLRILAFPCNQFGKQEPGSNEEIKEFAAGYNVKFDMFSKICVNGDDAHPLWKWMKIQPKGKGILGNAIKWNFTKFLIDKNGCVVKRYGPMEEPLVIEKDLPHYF
Sequence of Rap guanine nucleotide exchange factor 3 (Homo sapiens) (O95398 whole entry, looked up): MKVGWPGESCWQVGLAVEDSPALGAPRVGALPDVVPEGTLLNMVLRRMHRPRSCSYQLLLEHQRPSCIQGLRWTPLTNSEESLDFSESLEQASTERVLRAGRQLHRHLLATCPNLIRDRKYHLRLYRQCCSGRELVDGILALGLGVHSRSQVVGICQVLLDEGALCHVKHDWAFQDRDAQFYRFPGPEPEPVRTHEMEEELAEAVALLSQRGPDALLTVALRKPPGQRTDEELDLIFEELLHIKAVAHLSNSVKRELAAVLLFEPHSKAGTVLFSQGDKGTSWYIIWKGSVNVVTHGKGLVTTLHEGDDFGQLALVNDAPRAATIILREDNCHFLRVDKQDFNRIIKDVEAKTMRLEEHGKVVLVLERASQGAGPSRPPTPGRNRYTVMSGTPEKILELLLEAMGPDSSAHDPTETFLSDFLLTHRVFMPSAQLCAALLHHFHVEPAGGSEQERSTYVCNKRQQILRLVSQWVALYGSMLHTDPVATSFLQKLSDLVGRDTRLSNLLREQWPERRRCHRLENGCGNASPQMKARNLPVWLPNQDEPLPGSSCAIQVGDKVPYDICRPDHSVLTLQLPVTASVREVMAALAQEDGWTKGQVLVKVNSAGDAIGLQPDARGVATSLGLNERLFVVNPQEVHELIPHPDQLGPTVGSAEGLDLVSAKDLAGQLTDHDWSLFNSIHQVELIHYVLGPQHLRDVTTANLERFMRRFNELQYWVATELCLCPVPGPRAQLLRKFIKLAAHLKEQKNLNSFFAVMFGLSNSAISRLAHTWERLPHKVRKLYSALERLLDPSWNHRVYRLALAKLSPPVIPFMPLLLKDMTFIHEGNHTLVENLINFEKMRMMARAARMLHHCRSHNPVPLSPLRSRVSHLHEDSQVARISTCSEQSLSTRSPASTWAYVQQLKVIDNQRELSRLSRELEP

Take `O=C1Nc2ccc(Cl)cc2[C@@](C#CC2CC2)(C(F)(F)F)O1`: the Potency in assay [1] was 44.1 µM (active). Moreover, the activity in assay [2] was -1.93%; in assay [4] it was -43%; in assay [5], -2.33%. Also, the activity change, negative = inhibition in assay [3] (at 57.3 µM (top of the series)) turned out to be 0%. Moreover, the Potency result in [6], in [7] and in assay [9] was “inactive” each time. Besides, the outcome in [8] and in assay [10] was “inactive” in each case.

Turning to `CCCc1c(OCCCCc2nn[nH]n2)ccc(C(C)=O)c1O`, in assay [11], the Potency result was “inactive”. In assay [1], the Potency is 15.6 µM (active) and the activity change, negative = inhibition is -26.3% [at 12.7 µM] (inactive). The outcome in assay [12] is “inactive”.

Consider `CN(C)CCCN1c2ccccc2Sc2ccc(Cl)cc21`, for which the outcome in assay [13] and in [14] was “inactive” in each case. Besides, the Potency result in [6] and in assay [7] was “inactive” throughout.

Turning to `CCCCc1ncc(/C=C(\Cc2cccs2)C(=O)O)n1Cc1ccc(C(=O)O)cc1`, the outcome in assay [13], in assay [15], in [14], in assay [8] and in [10] was “inactive” throughout. Also, the Potency entry in [6], in assay [7] and in [9] was “inactive” each time.

As to `CN1CCN(C2Cc3ccccc3Sc3ccc(Cl)cc32)CC1` (stereo not given), the activity in [2] was 14.6%; in assay [4] it was -22.8%; in assay [5], 8.62%. For the same compound, the activity change, negative = inhibition in assay [3] (at 57.3 µM (top of the series)) is 8.35%. Also, the outcome in assay [14] is “inactive”. In addition, the Potency entry in [6] and in assay [7] was “inactive” in each case.

In the case of `CCN(CC)CCCC(C)Nc1c2ccc(Cl)cc2nc2ccc(OC)cc12` (stereo not given), the Potency result in assay [1], in assay [6], in assay [7] and in assay [9] was “inactive” each time. The activity in assay [2] was -1.98% and -3.74%; in assay [4] it was -11.3% and -15.1%; in [5], 3.56% and -4.16%. Besides, the activity change, negative = inhibition in assay [3] (at 29.8 µM (top of the series)) was -0.149%; in assay [3] (at 57.3 µM (top of the series)) it was 2.96%. Moreover, the outcome in [14] and in [10] was “inactive” in each case. The outcome in [8] was “inactive [at 25.7 µM]”.

`CNC(=O)Oc1ccc2c(c1)[C@]1(C)CCN(C)[C@@H]1N2C`: the Potency result in assay [11], in assay [1], in assay [6] and in assay [7] was “inactive” each time. The outcome in assay [14], in [8] and in assay [10] was “inactive” throughout.

`O=c1cc(CO)occ1O`: the outcome in [13] was “inactive”. The Potency result in assay [6] and in assay [7] was “inactive” throughout.

For `C[C@]12CC[C@@H]3c4ccc(O)cc4CC[C@H]3[C@@H]1CCC2=O`, the figures for the activity in [2], in assay [4] and in assay [5] were -21.5%, -55.7% and -0.307%, respectively. In addition, the activity change, negative = inhibition in [3] (at 57.3 µM (top of the series)) was -1.67%. In assay [14], the outcome was “inactive”. The Potency entry in assay [6] and in assay [7] was “inactive” throughout.

With `NCC(=O)CCC(=O)O`, in assay [13], the outcome is “inactive”. Also, the Potency result in assay [6] and in [7] was “inactive” each time.

Consider `COCCOC(=O)C1=C(C)NC(C)=C(C(=O)OC/C=C/c2ccccc2)C1c1cccc([N+](=O)[O-])c1` (stereo not given), for which the Potency entry in assay [11], in assay [6] and in assay [7] was “inactive” in each case. Also, the outcome in [14] is “inactive”.

For the compound `CCOc1nc2cccc(C(=O)O)c2n1Cc1ccc(-c2ccccc2-c2nn[nH]n2)cc1`, the outcome in assay [13], in [15] and in assay [8] was “inactive” throughout. Also, the Potency result in [6], in [7] and in [9] was “inactive” throughout.
